Each structure is given as a SMILES string. Where “and” joins values, the source holds several entries; their conditions need not be identical. Equal values may be shown once. Records with an inconclusive call do not appear. Where a call stands in place of a potency, no number is given. Calls of active or inactive are those of the source. Calls follow the shape of the dose curve; as a rule, active = well fitted inhibition curve with a large enough effect; inconclusive = small, poorly fitted or top-dose-only effect; inactive = no such curve, though single readings can be large or run the other way.

The nature of this experiment: qHTS Assay for Inhibitors of Bacillus subtilis Sfp phosphopantetheinyl transferase (PPTase): Hepg2 Assay. As to conditions: HepG2 cytotoxicity counter-screen; series mostly up to 46.1 µM. The source says:
The covalent attachment of a phosphopantetheinyl (4'-PP) arm to a variety of synthases and other proteins is a key posttranslational protein modification. The 4'-PP is installed on the proteins post-translationally from coenzyme A (CoA) on a conserved serine residue by action of phosphopantetheinyl transferase (PPTase) enzymes. Phosphopantetheinylation is essential for synthase activity, and removal of the PPTase gene precludes natural product synthesis in microorganisms, or in the case of fatty acid biosynthesis, renders the organism unviable. PPTase enzymes belong to a distinct structural superfamily. Within bacteria, these enzymes are grouped into two classes based upon primary structure, the AcpS-Type and Sfp-Type PPTases.
Sfp-type PPTases, corresponding to an activator of surfactin production in Bacillus subtilis, are responsible for modifying type I polyketide and nonribosomal peptide synthases of prokaryotes. Sfp-type PPTases are responsible for the activation of a variety of pathogen-associated virulence factors. Among these compounds are toxins such as mycolactone from Mycobacterium ulcerans, siderophores such as vibriobactin from Vibrio cholerae or mycobactin from Mycobacterium tuberculosis, as well as the mycolic acids which form the waxy cell wall of Mycobacteria. The biosyntheses of these natural products are considered attractive targets for drug design.
In search of small molecule Sfp-PPTase inhibitors, a fluorescence quenching assay was developed for detection of Bacillus subtilis Sfp-PPTase enzymatic activity in a miniaturized high-throughput format. The consensus ybbr acceptor peptide […] was N-terminally labeled with Black Hole Quencher-2 (BHQ-2) and used in combination with rhodamine-labeled coenzyme A as a co-substrate.
Phosphopantetheinyl transfer is a process essential to cellular viability and maintenance in all forms of life. Cell-permeable and stable compounds acting as PPTase inhibitors are anticipated to be growth inhibitory agents. This assay sought to assess the toxicity of test compounds in the HepG2 hepatocarcinoma cells; a human cell line whose use additionally determines the toxicity of test article metabolites.
NIH Chemical Genomics Center [NCGC]
NIH Molecular Libraries Probe Centers Network [MLPCN]
Assay Submitter (PI): Michale Burkart, University of California, San Diego
Test compounds' toxicity was assessed by measuring cellular ATP content using a luciferase-coupled ATP quantitation assay (CellTiter-Glo; Promega, Madison, WI). In this assay, luminescent signal is proportional to amount of ATP, and thus to the number of metabolically competent cells. Briefly, Hepg2 cell suspension (5 uL, 4 x 10^5 cells/mL) was dispensed into 1,536-well tissue-culture treated white/solid bottom assay plates (Greiner Bio-One North America, Monroe, NC) using a Flying Reagent Dispenser (Aurora Discovery, Carlsbad, CA). Cells were incubated at 37 deg C for 6 hr to allow for cell attachment, followed by addition of compounds via pin tool (Kalypsys, San Diego, CA). After compound addition, plates were incubated for 48 hr at 37 deg C. At the end of the incubation period, CellTiter-Glo reagent (5 uL) was added, plates were incubated at room temperature in the dark for 30 min, and the luminescence intensity of each well was determined using a ViewLux plate reader (PerkinElmer, Shelton, CT). The positive control was 92 uM and 41 uM of tetra-N-Octylammonium bromide, and the negative control was DMSO.
In general terms: Quantitative high-throughput screening tests each substance at several concentrations.
As for `Cc1cc(C)nc(NC(=S)N2CCN(c3noc4ccccc34)CC2)c1`, the Potency entry was “inactive”. Under `Cc1cc(C)nc(NC(=S)N2CCN(c3nc4ccccc4s3)CC2)c1` stands “inactive”.

For `COc1cccc(NC(=S)N2CCN(c3ccc(Cl)c(Cl)c3)CC2)n1`, the Potency entry was “inactive”. For `S=C(Nc1cc(Cl)ccn1)N1CCN(c2cc(Cl)cc(Cl)c2)CC1`, the Potency was 9.96 µM (active).

As for `Cc1cc(C)nc(NC(=S)N2CCN(c3nsc4ccccc34)CC2)c1`, the Potency entry was “inactive”. The value for `Cc1cc(C)nc(NC(=S)N2CCN(c3cc(C(F)(F)F)nc4ccc(C(F)(F)F)cc34)CC2)c1` was “inactive”.

Take `Cc1cc(C)nc(NC(=S)N2CCN(c3ccncc3)CC2)c1`: the Potency entry is “inactive”.

Regarding `Cc1cc(C)nc(NC(=S)N2CCN(c3ccc(Cl)cc3F)CC2)c1`, the Potency entry is “inactive”. The value for `FC(F)(F)c1cc(N2CCN(C(=S)Nc3cc(Cl)ccn3)CC2)cc(C(F)(F)F)c1` was 15.8 µM (active).

Consider `Cc1cc(C)nc(NC(=S)N2CCN(c3ccc(Cl)c(Cl)c3Cl)CC2)c1`, for which the Potency entry was “inactive”.

Regarding `Cc1cc(C)nc(NC(=S)N2CCN(c3ncccc3Cl)CC2)c1`, the Potency result was “inactive”. Under `Cc1ccc(N2CCN(C(=S)Nc3cc(C)ccn3)CC2)cc1` stands “inactive”; under `Cc1cc(C)nc(NC(=S)N2CCN(c3nccc4ccccc34)CC2)c1`, “inactive”.

For the molecule `Cc1ccnc(NC(=S)N2CCN(c3cccc(C(F)(F)F)c3)C[C@@H]2C)c1`, the Potency entry is “inactive”. The value for `Cc1cc(C)nc(NC(=S)N2CCN(Cc3cccc4ccccc34)CC2)c1` was “inactive”. Under `Cc1ccnc(NC(=S)NC2CN(c3cccc(C(F)(F)F)c3)C2)c1` stands 25 µM (active). Under `Cc1ccnc(NC(=S)N2CCN(c3ccc(N)cc3)CC2)c1` stands “inactive”; under `Cc1cc(C)nc(NC(=S)N2CCN(c3cccc(S(C)(=O)=O)c3)CC2)c1`, “inactive”.

`Cc1cc(C)nc(NC(=S)N2CCN(c3ccsc3)CC2)c1`: the Potency result was “inactive”. Under `FC(F)(F)c1cccc(N2CCN(C(=S)Nc3cc4ccccc4cn3)CC2)c1` stands “inactive”; under `Cc1cc(C)nc(NC(=S)N2CCN(c3ccc(C(=O)O)cc3)CC2)c1`, “inactive”.

Turning to `Cc1ccnc(NC(=S)N2CCN(c3cc(C(F)(F)F)cc(C(F)(F)F)c3)CC2)c1`, the Potency is 7.91 µM (active). The value for `Cc1ccnc(NC(=S)N2CCN(c3ccc(Br)cc3)CC2)c1` was “inactive”. Under `Cc1cc(C)nc(NC(=S)N2CCN(c3ccc4nonc4c3)CC2)c1` stands “inactive”. Under `Cc1cc(C)nc(NC(=S)N2CCN(c3ccc(C(F)(F)F)cc3[N+](=O)[O-])CC2)c1` stands “inactive”; under `COc1ccnc(NC(=S)N2CCN(c3ncc(C(F)(F)F)cc3Cl)CC2)c1`, “inactive”; under `FC(F)(F)c1cccc(N2CCN(C(=S)Nc3nccc4ccccc34)CC2)c1`, “inactive”. For the molecule `FC(F)(F)c1cccc(N2CCN(C(=S)Nc3cnccn3)CC2)c1`, the Potency result is “inactive”. As to `Cc1cc(NC(=S)N2CCN(c3cccc(C(F)(F)F)c3)CC2)nc2ccccc12`, the Potency entry is “inactive”.

Regarding `Cc1ccnc(NC(=S)N2CCN(c3cccc(C(F)(F)F)c3)CC2)c1`, the Potency was 28.1 µM (active) and 9.96 µM (active) and 25 µM (active). For `Cc1ccnc(NC(=S)N2CCN(c3ccc(Cl)c(Cl)c3)CC2)c1`, the Potency is 28.1 µM (active). The value for `Cc1cc(C)nc(Nc2nnc(N3CCN(c4cccc(C(F)(F)F)c4)CC3)s2)c1` was “inactive”. Take `Cc1cc(C)nc(NC(=S)N2CCN(c3ccc4c(c3)OCO4)CC2)c1`: the Potency result was “inactive”. Take `COc1cccc(NC(=S)N2CCN(c3cccc(Cl)c3Cl)CC2)n1`: the Potency entry is “inactive”.

Take `Cc1cc(C)nc(NC(=S)N2CCN(S(=O)(=O)c3cccc(C(F)(F)F)c3)CC2)c1`: the Potency entry is “inactive”. Under `Cc1cc(C)nc(NC(=S)N2CCN(c3cc(F)cc(F)c3)CC2)c1` stands “inactive”. The value for `Cc1cc(C)nc(NC(=S)N2CCN(c3ncnc4sccc34)CC2)c1` was 15.8 µM (active). The value for `Cc1cc(C)nc(NC(=S)N2CCN(c3ccc4occc4c3)CC2)c1` was “inactive”. On to `COc1ccnc(NC(=S)N2CCN(c3cccc(Cl)c3Cl)CC2)c1`, for which the Potency entry is “inactive”. In the case of `CC(=O)N1CCN(C(=S)Nc2cc(C)ccn2)CC1`, the Potency entry is “inactive”.

Values taken from PubChem BioAssay AID602373 (National Center for Advancing Translational Sciences (NCATS), 2012).
